# Values joined by “and” are separate entries in the source; they are usually repeats but may differ in a detail not shown here. Equal entries are not always repeated. The campaign covered roughly 5,500 compounds. About 2,000 (36%) were called active. Not shown: some 18% with an inconclusive outcome. The list shows a part of the results. Unmarked numbers belong to inactive results. Cut-off read from the data, not from the text of the source: active = normalized growth mostly below about 0.91 (no sharp cut-off); inconclusive = no clear call, values can overlap the other calls; inactive = mostly above about 0.92.
# Assay: chemical genetic growth profiling, strain panel (AID 1159580);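 note: tested at 20 µM; growth read once vehicle control cultures reached saturation at 30 °C; 1 = growth at the plate median or of vehicle wells; lower values mean less growth of the strain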
# Conditions: S. cerevisiae deletion strains, growth OD
structure (smiles),measurement,setting,value
COc1c(N2CCNC(C)C2)c(F)cc2c(=O)c(C(=O)O)cn(C3CC3)c12 (stereo unspecified),normalized growth,"locus YAL013W, strain DEP1, active compounds read low",0.984
same,normalized growth,"locus YAL021C, strain ccr4, active compounds read low",0.972
same,normalized growth,"locus YAL026C, strain drs2, active compounds read low",0.955
same,normalized growth,"locus YAL030W, strain snc1, active compounds read low",0.985
same,normalized growth,"locus YBL061C, strain skt5, active compounds read low",0.992
same,normalized growth,"locus YBR009C, strain hhf1, active compounds read low",0.968
same,normalized growth,"locus YBR021W, strain FUR4, active compounds read low",0.951
same,normalized growth,"locus YBR023C, strain chs3, active compounds read low",0.982
same,normalized growth,"locus YBR171W, strain sec66, active compounds read low",0.985
same,normalized growth,"locus YBR229C, strain ROT2, active compounds read low",1.01
same,normalized growth,"locus YBR231C, strain swc5, active compounds read low",0.985
same,normalized growth,"locus YBR279W, strain paf1, active compounds read low",0.986
same,normalized growth,"locus YCL011C, strain gbp2, active compounds read low",0.966
same,normalized growth,"locus YCL016C, strain dcc1, active compounds read low",0.899 (active)
same,normalized growth,"locus YCL029C, strain bik1, active compounds read low",1.01
same,normalized growth,"locus YCL061C, strain MRC1, active compounds read low",0.957
same,normalized growth,"locus YCL069W, strain vba3, active compounds read low",0.994
same,normalized growth,"locus YCR088W, strain abp1, active compounds read low",0.973
same,normalized growth,"locus YDL005C, strain med2, active compounds read low",0.998
same,normalized growth,"locus YDL035C, strain GPR1, active compounds read low",1
same,normalized growth,"locus YDL040C, strain nat1, active compounds read low",0.984
same,normalized growth,"locus YDL074C, strain BRE1, active compounds read low",0.965
same,normalized growth,"locus YDL101C, strain DUN1, active compounds read low",1.01
same,normalized growth,"locus YDL134C, strain PPH21, active compounds read low",1.02
same,normalized growth,"locus YDL185W, strain tfp1, active compounds read low",1.01
same,normalized growth,"locus YDL192W, strain arf1, active compounds read low",1.02
same,normalized growth,"locus YDR001C, strain nth1, active compounds read low",0.976
same,normalized growth,"locus YDR069C, strain doa4, active compounds read low",0.99
same,normalized growth,"locus YDR101C, strain arx1, active compounds read low",0.993
same,normalized growth,"locus YDR137W, strain rgp1, active compounds read low",0.883
same,normalized growth,"locus YDR150W, strain NUM1, active compounds read low",1.02
same,normalized growth,"locus YDR159W, strain sac3, active compounds read low",0.867
same,normalized growth,"locus YDR162C, strain NBP2, active compounds read low",1.01
same,normalized growth,"locus YDR195W, strain ref2",1
same,normalized growth,"locus YDR297W, strain sur2, active compounds read low",0.982
same,normalized growth,"locus YDR318W, strain mcm21, active compounds read low",1
same,normalized growth,"locus YDR334W, strain swr1, active compounds read low",0.981
same,normalized growth,"locus YDR335W, strain msn5, active compounds read low",0.972
same,normalized growth,"locus YDR388W, active compounds read low",0.993
same,normalized growth,"locus YDR392W, strain spt3, active compounds read low",0.797
same,normalized growth,"locus YDR502C, strain sam2, active compounds read low",0.996
same,normalized growth,"locus YEL003W, strain gim4, active compounds read low",0.969
same,normalized growth,"locus YEL037C, strain rad23, active compounds read low",0.981
same,normalized growth,"locus YEL061C, strain CIN8 (second series), active compounds read low",0.979
same,normalized growth,"locus YEL061C, strain CIN8, active compounds read low",1.01
same,normalized growth,"locus YER015W, strain faa2, active compounds read low",0.968
same,normalized growth,"locus YER016W, strain bim1, active compounds read low",0.985
same,normalized growth,"locus YER110C, active compounds read low",1.01
same,normalized growth,"locus YER111C, strain swi4, active compounds read low",0.997
same,normalized growth,"locus YER155C, strain BEM2 (second series), active compounds read low",0.976
same,normalized growth,"locus YER155C, strain BEM2, active compounds read low",1.01
same,normalized growth,"locus YER167W, strain BCK2, active compounds read low",0.997
same,normalized growth,"locus YFR010W, strain ubp6, active compounds read low",0.993
same,normalized growth,"locus YGL078C, strain dbp3, active compounds read low",0.995
same,normalized growth,"locus YGL086W, strain mad1, active compounds read low",0.997
same,normalized growth,"locus YGL167C, strain pmr1, active compounds read low",1
same,normalized growth,"locus YGL173C, strain kem1, active compounds read low",0.983
same,normalized growth,"locus YGL227W, strain vid30, active compounds read low",0.978
same,normalized growth,"locus YGL240W, strain doc1, active compounds read low",0.973
same,normalized growth,"locus YGL248W, strain PDE1, active compounds read low",1.01
same,normalized growth,"locus YGL253W, strain hxk2, active compounds read low",0.989
same,normalized growth,"locus YGR078C, strain PAC10, active compounds read low",1.01
same,normalized growth,"locus YGR135W, strain pre9, active compounds read low",0.989
same,normalized growth,"locus YGR229C, strain SMI1, active compounds read low",0.886
same,normalized growth,"locus YGR252W, strain gcn5, active compounds read low",0.978
same,normalized growth,"locus YHR013C, strain ard1, active compounds read low",0.919
same,normalized growth,"locus YHR027C, strain rpn1, active compounds read low",0.984
same,normalized growth,"locus YHR030C, strain SLT2, active compounds read low",1 and 0.99
same,normalized growth,"locus YHR079C, strain IRE1 (second series), active compounds read low",1
same,normalized growth,"locus YHR079C, strain IRE1, active compounds read low",1.02
same,normalized growth,"locus YHR094C, strain hxt1, active compounds read low",0.992
same,normalized growth,"locus YHR129C, strain ARP1, active compounds read low",1
same,normalized growth,"locus YHR142W, strain chs7, active compounds read low",0.954
same,normalized growth,"locus YHR200W, strain rpn10, active compounds read low",0.991
same,normalized growth,"locus YIL066C, strain RNR3, active compounds read low",1.02
same,normalized growth,"locus YIL073C, strain SPO22, active compounds read low",0.967
same,normalized growth,"locus YIL125W, strain kgd1, active compounds read low",1
same,normalized growth,"locus YIR030C, strain dcg1, active compounds read low",0.997
same,normalized growth,"locus YJL092W, strain hpr5, active compounds read low",0.961
same,normalized growth,"locus YJL095W, strain BCK1 (second series), active compounds read low",1
same,normalized growth,"locus YJL095W, strain BCK1, active compounds read low",0.936 and 1.02
same,normalized growth,"locus YJL115W, strain asf1, active compounds read low",0.948
same,normalized growth,"locus YJL129C, strain trk1, active compounds read low",0.96
same,normalized growth,"locus YJL134W, strain LCB3, active compounds read low",1.01
same,normalized growth,"locus YJL154C, strain vps35, active compounds read low",0.993
same,normalized growth,"locus YJL164C, strain tpk1, active compounds read low",0.969
same,normalized growth,"locus YJL166W, strain qcr8, active compounds read low",1
same,normalized growth,"locus YJL168C, strain set2, active compounds read low",1
same,normalized growth,"locus YJL187C, strain SWE1 (second series), active compounds read low",1.02
same,normalized growth,"locus YJR043C, strain POL32, active compounds read low",0.911
same,normalized growth,"locus YJR066W, strain TOR1, active compounds read low",0.94

# Source: PubChem BioAssay AID1159580 (chemical genetic matrix, 2015)
